Bioassay records as filed in PubChem BioAssay.
HT1080NT lethal – kills 2HG-producing HT-1080-NT fibrosarcoma cells; Potency, µM (titrated, usually from 46.1 µM), for inactives: top-dose activity, negative = less viability, most hits filed as cytotoxic; actives 1.6% (n = 360,000); HT-1080-NT fibrosarcoma viability, CellTiter-Glo ATP luminescence, 48 h;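 further: NT is the 2HG producing partner of a matched IDH1 knockdown line; potency means the concentration at half of the fitted maximal effect; 0% = DMSO-treated cells and -100% = media-only wells without cells; nearly all actives have a fitted effect of over 55% in size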
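HT-1080-NT; 750 cells/well; 5% FBS RPMI; 48 h compound, 37 degrees C; CellTiter-Glo luminescence; curve fitting and curve-class assignment.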
TDP1 cell CPT – DT40-hTDP1 cell growth loss with CPT; actives 12% (n = 420,000); chicken DT40 Tdp1-/-;hTDP1 cells + 20 nM CPT, ATP luminescence, 48 h; AID 686979; Potency, µM (doses to about 46.2 µM), for the others: at the top dose activity change, negative = growth inhibition, most hits filed as inhibitors; further: potency means the concentration at half of the fitted maximal effect; nearly all actives have a fitted effect of over 55% in size
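Cell growth measured by CellTiter-Glo luminescence after a minimum 48 h, 37 C compound exposure with 20 nM CPT in Tdp1-knockout DT40 cells stably expressing hTDP1, seeded 400/well; qHTS titration format.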
IL-1B inflam inh – inflammasome signaling inhibition, IL-1 beta readout | actives 4.7% (n = 360,000) | activity change, % at 57.5 µM | THP-1 LPS/ATP IL-1B secretion, AlphaLISA, 16 h; hits give low values | AID 743279; in the data active means activity change below about -50%; inconclusive means mostly about -30% to -49%
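THP-1 cells pretreated 1 hr with compounds (up to 57.5 uM final), then stimulated with LPS (250 ng/mL final) plus ATP (1.25 mM final); secreted IL-1B measured by AlphaLISA after 16 hr, decreased signal indicating inhibition.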
TDP1 cell noCPT – qHTS for Inhibitors of human tyrosyl-DNA phosphodiesterase 1 (TDP1): qHTS in cells in absence of CPT; DT40 Tdp1-/- hTDP1 cells, no CPT, ATP luminescence, 48 h; Potency, µM (doses to about 46.2 µM), inactives show at the top dose activity change, negative = growth inhibition, actives largely listed as inhibitors; actives 15% (n = 420,000); AID 686978, 2013; further: potency means the concentration at half of the fitted maximal effect; nearly all actives have a fitted effect of over 55% in size
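No-CPT arm: Tdp1-/-;hTDP1 DT40 cells (400/well) plus compounds, incubated ≥48 hr at 37 °C. Readout CellTiter-Glo luminescence.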
ALOX12 inh – blocks human arachidonate 12S-lipoxygenase. purified 12hLO, xylenol orange hydroperoxide absorbance. AID 1671190. P18054. Potency, µM (top dose mostly 108 µM), inactives show at the top dose activity change, negative = inhibition, actives largely listed as inhibitors. actives 1.1% (n = 580,000); further: potency means the concentration at half of the fitted maximal effect
Target sequence (P18054 whole entry, looked up): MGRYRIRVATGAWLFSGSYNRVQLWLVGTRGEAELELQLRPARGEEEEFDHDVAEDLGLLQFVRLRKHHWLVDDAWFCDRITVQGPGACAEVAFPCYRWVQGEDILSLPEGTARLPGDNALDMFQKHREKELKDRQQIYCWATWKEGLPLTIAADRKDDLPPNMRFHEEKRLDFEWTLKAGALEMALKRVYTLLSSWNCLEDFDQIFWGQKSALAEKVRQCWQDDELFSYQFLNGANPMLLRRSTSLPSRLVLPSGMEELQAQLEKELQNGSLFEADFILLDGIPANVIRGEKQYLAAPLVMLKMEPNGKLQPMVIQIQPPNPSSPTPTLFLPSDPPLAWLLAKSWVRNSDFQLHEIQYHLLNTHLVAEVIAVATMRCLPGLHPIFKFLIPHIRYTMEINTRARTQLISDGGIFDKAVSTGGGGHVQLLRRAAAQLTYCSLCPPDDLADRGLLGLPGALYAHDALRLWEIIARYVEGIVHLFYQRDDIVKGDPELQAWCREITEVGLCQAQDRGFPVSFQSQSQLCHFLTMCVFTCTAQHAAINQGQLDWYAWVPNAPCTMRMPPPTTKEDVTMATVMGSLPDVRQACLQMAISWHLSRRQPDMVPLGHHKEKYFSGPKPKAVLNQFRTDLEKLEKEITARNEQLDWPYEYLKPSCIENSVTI
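Purified human 12hLO (150 nM final) in 25 mM Hepes, 0.01% Triton X-100, pH 7.0 was preincubated 15 min at room temperature with compound. Then 40 uM arachidonic acid was added, 30 min. Hydroperoxide was read by Fe-XO absorbance ratio 573/405 nm.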
HT1080 IDH1KD tx – toxicity to HT-1080 IDH1 knockdown cells (counter line) | HT-1080 IDH1 knockdown viability, ATP luminescence, 48 h | Potency, µM (series often up to 46.1 µM), for the others: top-dose activity, negative = toxicity, most hits filed as cytotoxic | actives 2% (n = 360,000);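 further: potency means the concentration at half of the fitted maximal effect; 0% = DMSO wells and -100% = cell-free medium wells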
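Using the IDH1-knockdown HT-1080 line run in the same batch and compound series as the NT line, viability after 48 h at 37 °C was determined by CellTiter-Glo luminescence and expressed as % activity.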
* = called active by the depositor; [ ] = remark or other dose. Shown is part of a subset that was picked to be rich in hits. Unless noted, the call rests on the fitted dose curve; in most records, active means well fitted curve in the direction sought with a large enough effect; inconclusive means small, poorly fitted or top-dose-only effect, or another doubt; inactive means no such curve, though single readings can be large; an effect the other way counts as inactive or inconclusive. Unless noted, on the % scale 0 is the no-effect control and ±100 the full control effect.

What do the screens show for `COc1ccc(-c2cc(C(F)(F)F)nc(NCCc3ccccc3)n2)cc1`?
TDP1 cell CPT: 23µM*; TDP1 cell noCPT: 26µM*; ALOX12 inh: -9%

How did COc1ccc(C(=O)NN/C=C/C(=O)c2ccc(Br)cc2)cc1 do in these assays?
HT1080NT lethal: -18%; TDP1 cell CPT: 23µM*; IL-1B inflam inh: 69; TDP1 cell noCPT: inconclusive; ALOX12 inh: -25%; HT1080 IDH1KD tx: -26%

Results for Cc1ccc(NC(=O)N2CCC3(CC2)C(=O)N(CC(=O)N2CCCC2)CN3c2ccccc2)cc1 ?
ALOX12 inh: 6%

What do the screens show for `CCOc1ccc(-c2nc3cc(NC(=O)COc4ccccc4C)ccc3o2)cc1`?
ALOX12 inh: -5%

What do the screens show for `COc1ccccc1C(=O)NCCn1cc(SCc2ccc(C)cc2)c2ccccc21`?
TDP1 cell CPT: 23µM*; TDP1 cell noCPT: inconclusive; ALOX12 inh: -4%

What do the screens show for `O=C(Cn1c(=O)n(CC2CCC(C(=O)NCCc3ccccc3)CC2)c(=O)c2ccccc21)Nc1ccccc1` (stereo unspecified)?
TDP1 cell CPT: -20%; TDP1 cell noCPT: -5%; ALOX12 inh: -11%

Results for CC(C)(C)c1ccc(NC(=O)CCc2nc3ccccc3c(=O)[nH]2)cc1 ?
ALOX12 inh: 4%

Results for COc1ccc(CNc2cc(-c3ccccc3CN(C)C)ncn2)c(OC)c1 ?
TDP1 cell CPT: -24%; TDP1 cell noCPT: inconclusive; ALOX12 inh: inconclusive

How did c1ccc2c(-c3cn(CC4CNCCO4)nn3)ccnc2c1 (stereo unspecified) do in these assays?
ALOX12 inh: -13%

What do the screens show for `O=C1NCCOCCCN(C(=O)NC2CCCCC2)[C@H]2CCCC[C@@H]12`?
ALOX12 inh: 39%

Results for CCNc1cc(N2CCC(CCC(=O)NCc3c(C)nn(C)c3C)CC2)ncn1 ?
ALOX12 inh: -10%

Results for Cc1ccsc1CNCC1CCCO1 (stereo unspecified) ?
ALOX12 inh: -21%

How did COC(=O)C1=C(C)N(Cc2ccc(F)cc2)C(=S)NC1c1ccc(Cl)cc1 (stereo unspecified) do in these assays?
ALOX12 inh: 40µM*

What do the screens show for `O=C1CCN(Cc2ccccc2)C=C1c1ccc(C(F)(F)F)cc1`?
HT1080NT lethal: -3%; TDP1 cell CPT: inconclusive; IL-1B inflam inh: 16; TDP1 cell noCPT: inconclusive; ALOX12 inh: inconclusive; HT1080 IDH1KD tx: -16%

How did COc1ccc(C2C=C(C)Nc3nc4ccccc4n32)cc1 (stereo unspecified) do in these assays?
HT1080NT lethal: -3%; TDP1 cell CPT: -4%; IL-1B inflam inh: 21; TDP1 cell noCPT: 18µM*; ALOX12 inh: 1%; HT1080 IDH1KD tx: -6%

What do the screens show for `CC(C)c1ccc2c(c1)[C@H]1OCC[C@H]1[C@@H](c1cccs1)N2`?
HT1080NT lethal: 2.9µM*; TDP1 cell CPT: 16µM*; IL-1B inflam inh: -2; TDP1 cell noCPT: 10µM*; ALOX12 inh: 4%; HT1080 IDH1KD tx: 3.3µM*

What do the screens show for `COC(/C=C/Nc1ccc(OC)cc1)=C(C#N)C#N`?
HT1080NT lethal: -12%; TDP1 cell CPT: -7%; IL-1B inflam inh: -59*; TDP1 cell noCPT: 1%; ALOX12 inh: 11%; HT1080 IDH1KD tx: -1%

How did COc1cc(C)ccc1OCc1cc(C(=O)NC2CCOCC2)no1 do in these assays?
HT1080NT lethal: 11%; TDP1 cell CPT: 0%; IL-1B inflam inh: -9; TDP1 cell noCPT: -9%; ALOX12 inh: inconclusive; HT1080 IDH1KD tx: 0%
